The record followed here is PubChem BioAssay (NCI).

Common to all, as to experiment: NCI-60 one-dose screen, 48 h (100 = growth as untreated, 0 = no growth, -100 = all killed)
What all share (conditions): 10 µM unless noted

Assay [1] deals with SK-MEL-2 melanoma.
Assay [2] has as its system EKVX NSCLC.
Assay [3] deals with SN12C renal.
For assay [4], the system named is UO-31 renal.
Assay [5] relates to TK-10 renal.
Assay [6] relates to ACHN renal.
The test system of assay [7] is A498 renal.
In assay [8] the test system is CCRF-CEM leukemia.
For assay [9], the system named is MOLT-4 leukemia.
Assay [10] relates to SR leukemia.

Compounds without any hit were thinned out: in the full panel of roughly 83,000, 20% have a hit.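 The endpoint reported here, percent growth, reads 100 for growth as untreated, 0 for no net growth and -100 for all cells dead.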 A number with no mark means an inactive call. The source made the active and inactive calls. How the source made its calls: active means growth percent below 10; inactive means the rest.

Regarding `COc1cc(/C=C/C(=O)c2ccc(NC(=O)CSc3nnc(-c4cc(OC)c(OC)c(OC)c4)n3-c3ccccc3)cc2)cc(OC)c1OC`, the growth was 32.1% in [1]; 31.3% in assay [2]; 41% in [3]; -50.3% (active) in [4]; 45.1% in assay [5]; 17.9% in [6]. Further, the growth in assay [7] was -12.1% (active); in assay [8] it was 6.02% (active); in assay [9] it was 5.18% (active); in [10] it was 2.13% (active).

With `Nc1ccc(C2=NN(C(=O)c3cc(-c4ccc(Cl)cc4)nc4ccccc34)C(c3ccccc3)C2)cc1` (stereo not given), the growth in assay [1] is 37.1%; in [2], 40.4%; in assay [3], 51.2%; in [4], 49.5%; in assay [5], 58.5%; in assay [6] it was 51.5%. For the same compound, the growth in [7] was 30%; in [8], 24.1%; in [9], 41.2%; in [10], 25.9%.

On to `CC[C@]12C=CCN3CC[C@@]4(c5cc(NC(=O)CCC(=O)O[C@H]6CC[C@H]7[C@@H]8CC[C@H]9CC(=O)CC[C@]9(C)[C@H]8CC[C@]67C)c(OC)cc5N(C)[C@H]4[C@@](O)(C(=O)OC)[C@@H]1OC(C)=O)[C@@H]32`, for which the growth in assay [1] was 77.1%; in assay [2], 66%; in [3] it was 71.2%; in assay [4] it was 51.3%; in assay [5], 90.5%; in assay [6] it was 87.1%. Also, the growth in assay [7] is 66.3%; in [8] it was 9.54% (active); in [9], 17.8%; in assay [10] it was 24.8%.

On to `C=C1C(=O)O[C@H]2[C@H]1CC/C(COC(=O)N1CCC[C@H]1C(=O)Nc1ccc(OC)c(C(N)=O)c1O)=C\CC[C@@]1(C)O[C@@H]21`, for which the growth in [1] was 66.5%; in assay [2], 77%; in assay [3] it was 12.9%; in assay [4], 41.2%; in assay [5], -4.11% (active); in assay [6] it was 30.6%. For the same compound, the growth was 87.9% in assay [7], -12.6% (active) in [8], 8.14% (active) in [9] and 13.9% in assay [10].

For `CCSc1ccc(C2C(Br)C(=O)N2c2cc(OC)c(OC)c(OC)c2)cc1` (stereo not given), the growth is 63.7% in assay [1]; 70.2% in assay [2]; 31.6% in [3]; 26.2% in assay [4]; 76.6% in assay [5]; 32.6% in assay [6]. The growth is -14.3% (active) in assay [7], 12.3% in assay [8], 20% in [9] and 16.3% in assay [10].

Regarding `O=Cc1[nH]c(Sc2ccccc2)c2ccccc12`, the growth is 81.6% in assay [1]; 76.1% in [2]; 77.7% in assay [3]; 48.6% in assay [4]; 80.3% in assay [5]; 96.6% in [6]. Besides, the growth is 95.3% in [7], 12.1% in assay [8], 17% in assay [9] and 59.3% in assay [10].

In the case of `CC(C)Cc1cc(CNC(=O)C2[C@H]3CN(C(=O)c4ccccc4)C[C@@H]23)nn1-c1ccccc1` (stereo not given in full), the growth in assay [1] is 83.8%; in [2], 92.8%; in [3] it was 99.1%; in [4], 74.9%; in [5], 73.2%; in assay [6], 92.2%. Moreover, the growth in assay [7] is 96.6%; in [8] it was 89.7%; in assay [9], 80.6%; in assay [10] it was 90.4%.

In the case of `CC(C)(C)CC(C)(C)Cc1ccc(OCCOCC[N+](C)(C)Cc2ccccc2)cc1`, the growth in assay [1] was 28.4%; in assay [2], 74.7%; in assay [3], 8.79% (active); in assay [4], 97.1%; in assay [5], 49.4%; in [6], 97.4%. Also, the growth in [7] is 63.8%; in [8] it was 10%; in assay [9], 7.43% (active); in assay [10], -27.8% (active).

For the compound `CCOC(=O)NCCc1nc2c([nH]1)c(=O)n(C)c(=O)n2C`, the growth in assay [1] is 101%; in assay [2], 99.7%; in [3], 101%; in assay [4] it was 83.3%; in assay [5], 100%; in [6], 110%. The growth was 105% in assay [7], 101% in assay [8], 115% in assay [9] and 119% in [10].

`COC(=O)c1cncc(C(=O)Nc2ccc(-n3cnc4ccccc43)cc2)c1`: the growth is 105% in assay [1]; 100% in [2]; 101% in [3]; 93.8% in [4]; 96.2% in [5]; 90.4% in [6]. Further, the growth was 88.3% in assay [7], 98% in [8], 90.2% in [9] and 75.4% in assay [10].

As to `CC(=O)Oc1c2c(nc3c1c1ccccc1n3Cc1ccccc1)-c1ccccc1C2`, the growth in assay [1] is 71.4%; in assay [2] it was 80.8%; in assay [3] it was 85.8%; in assay [4], 58.2%; in assay [5], 114%; in [6], 85.7%. Besides, the growth in assay [7] was 82%; in assay [8], 91.5%; in assay [9], 72.6%; in [10], 86.2%.

For the compound `NC(=N\N=C\c1ccccc1O)/C(N)=N/N=C/c1ccccc1O`, the growth in assay [1] is 94.8%; in [2], 88.5%; in [3], 90.8%; in assay [4], 70.2%; in [5], 92.5%; in assay [6], 74.9%. The growth in assay [7] was 79%; in assay [8], 80.1%; in [9] it was 68.3%; in [10] it was 71.2%.

In the case of `OCCNc1nc(NCCO)nc(Nc2ccc(C3=NN(c4cc(Cl)cc(Cl)c4)C(c4ccc(C(F)(F)F)cc4)C3)cc2)n1` (stereo not given), the growth is 45.9% in [1]; 49.4% in [2]; 59.6% in assay [3]; 42.2% in assay [4]; 33.1% in assay [5]; 29.6% in [6]. The growth in assay [7] was 67.7%; in assay [8] it was -6.5% (active); in [9], 7.9% (active); in [10], 4.83% (active).

As for `O=C(Nc1nc2ccc(C(F)(F)F)cc2s1)c1cc(Cl)ccc1O`, the growth in assay [1] is -11.4% (active); in [2] it was -1.23% (active); in [3], 9.78% (active); in assay [4], 7.2% (active); in [5], 4.94% (active); in [6] it was 2.6% (active). Also, the growth in assay [7] is -26.8% (active); in assay [8] it was 15%; in [9] it was 1.46% (active); in [10] it was 0.767% (active).

With `O=C1Nc2ccc(Br)cc2/C1=N\N=C/c1cn(Cc2ccccc2)c2ccccc12`, the growth in assay [1] is 91.3%; in assay [2] it was 56.2%; in [3] it was 84.5%; in assay [4], 75.7%; in assay [5] it was 82.4%; in assay [6], 98.9%. Also, the growth in assay [7] was 15.3%; in [8], 81.1%; in [9], 67%; in assay [10], 80.1%.

On to `CCOC(=O)c1c(C)nc2c(c1N)/C(=C/c1cccs1)C(=O)N2Cc1ccccc1`, for which the growth in assay [1] is 60%; in [2], 82%; in assay [3], 73.2%; in assay [4] it was 45.6%; in [5], 90.1%; in assay [6], 79.7%. Also, the growth is 70.2% in [7], 29.8% in assay [8], 18.8% in assay [9] and 9.76% (active) in assay [10].

`Nc1c(C(=O)Nc2ccccc2)sc2nc3c(cc12)CN(C(=O)OCc1ccccc1)CC3`: the growth in [1] is 31.8%; in assay [2] it was 69.6%; in assay [3] it was 66%; in assay [4], 67.5%; in assay [5] it was 98.8%; in assay [6], 60.2%. In addition, the growth in assay [7] was 44.6%; in assay [8], 31.8%; in [9], 37.8%; in assay [10], 25.1%.

For the compound `N#Cc1ccc(N2Cc3cc(Cl)ccc3OC3=C2C(=O)N(Cc2ccc(F)cc2)C3=O)cc1`, the growth was -46.5% (active) in assay [1]; 37.4% in [2]; -24.9% (active) in assay [3]; -85.7% (active) in [4]; -79.4% (active) in [5]; -92.9% (active) in [6]. For the same compound, the growth was 120% in assay [7], -20% (active) in assay [8], -34.5% (active) in [9] and -33.5% (active) in assay [10].

As for `COc1cccc2c1-c1ccccc1C2=O`, the growth is 34.3% in [1]; 40.7% in [2]; 53.9% in assay [3]; 47.1% in assay [4]; 66.7% in assay [5]; 50% in [6]. In addition, the growth is 7.69% (active) in assay [7], 5.55% (active) in [8], 73.9% in [9] and 40.4% in assay [10].

As for `Cn1c2c(c3ccc(-c4ccn[nH]4)cc3c1=O)C(=O)c1ccccc1-2`, the growth in assay [1] was 118%; in assay [2] it was 20.2%; in assay [3] it was 7.3% (active); in assay [4], 19.2%; in [5], 71.6%; in [6], -8.82% (active). The growth in [7] is 60%; in [8] it was 2.31% (active); in assay [9], -1.45% (active); in assay [10], 1.32% (active).

`NS(=O)(=O)c1ccc(-n2ncc(NC(=O)Nc3ccc(S(=O)(=O)Nc4nccs4)cc3)c2-c2ccccc2)cc1`: the growth in assay [1] was 93.2%; in assay [2], 100%; in [3] it was 98.8%; in assay [4], 97.5%; in assay [5] it was 95.9%; in assay [6], 96.5%. Further, the growth in assay [7] is 112%; in assay [8] it was 97.7%; in assay [9], 100%; in assay [10] it was 103%.

`CCOC(=O)c1c(C)nc2c(c1N)/C(=C/c1cccs1)C(=O)N2c1ccc(OC)cc1`: the growth in [1] is 33%; in [2], 49.8%; in assay [3], 39.4%; in assay [4], 16.5%; in assay [5] it was 35.7%; in [6], 31.5%. For the same compound, the growth was 35.1% in assay [7], 92.2% in assay [8], 80.5% in assay [9] and 55.8% in assay [10].

With `COC(=O)/C=C1\SC(=Nc2cccc(OC)c2)N(CCc2c[nH]c3ccccc23)C1=O`, the growth in assay [1] was 60.8%; in [2], 76.1%; in assay [3] it was 64.4%; in assay [4] it was 76.3%; in assay [5], 89.3%; in [6] it was 78.4%. Further, the growth in assay [7] was 90.1%; in assay [8] it was 24.7%; in [9], 2.83% (active); in assay [10], 12%.

For the compound `Nc1c(C(=O)Nc2cccc3ccccc23)sc2nc3c(cc12)CCCCC3`, the growth in assay [1] was 50.5%; in assay [2] it was 40.4%; in [3], 43.4%; in assay [4], 51.9%; in assay [5], 62.8%; in assay [6], 53.6%. Also, the growth in [7] is -1.52% (active); in assay [8], 9.18% (active); in [9], 15.9%; in [10] it was 19.9%.

`C#CCN1C(=O)c2ccccc2N(CC#C)C12CCN(Cc1cn(CC(=O)Nc3ccccc3C(N)=O)nn1)CC2`: the growth is 98.8% in [1]; 78.6% in assay [2]; 88.9% in assay [3]; 59.3% in assay [4]; 82.8% in assay [5]; 92.5% in [6]. Further, the growth in [7] was 75.8%; in [8] it was 84.3%; in [9], 83.2%; in assay [10] it was 64.6%.

For the compound `COc1ccc(/C=C(/C(=O)N2CCN(Cc3ccccc3)CC2)c2cc(OC)c(OC)c(OC)c2)cc1O`, the growth in assay [1] is 73.6%; in assay [2], 87.2%; in assay [3], 91.2%; in assay [4] it was 62.5%; in [5], 88.5%; in assay [6] it was 67.2%. Besides, the growth in assay [7] was 54.9%; in [8], 64.9%; in assay [9] it was 72.1%; in assay [10] it was 28%.
